7 compounds from PubChem BioAssay (EPA / NIEHS) can be followed below.

Results filed as inconclusive are left out. Active and inactive are the calls of the source. How the source made its calls, unless noted: active means hit-call score of the fitted dose curve at least 0.9, where 1 is the maximum; inactive means score below 0.9.

Experiment [1] has as its system Brachyury (BRA) Protein Expression, Deisenroth Lab, TBXT (gene 6862). Kind of experiment: CCTE_Deisenroth_DEVTOX-GLR_Pluri_BRA: CCTE's DevTox GLR-Pluri Assay Evaluation of Brachyury (BRA) Protein Expression, Deisenroth Lab (AID 2284429; active means hit-call score of the fitted dose curve at least 0.9, where 1 is the maximum). As to the method: CCTE_Deisenroth_DEVTOX-GLR_Pluri assay is a cell-based, multiplex-readout assay that uses RUES2-GLR, a human pluripotent cell line, with measurements taken at 48 hours after chemical dosing in a 384-well microplateCCTE_Deisenroth_DEVTOX-GLR_Pluri_BRA is 1 of 4 assay components calculated from the CCTE_Deisenroth_DEVTOX-GLR_Pluri assay and it measures an the percentage of cells in an mesoderm state. Using a type of inducible fluorescent protein reporter, gain-of-signal activity can be used to understand changes in gene expression with fluorescent microscopy. The percentage of BRA+ cells are determined by calculating the number of BRA+ cells divided by the cell count. To generalize the intended target to other relatable targets, this assay component is annotated to the transcription factor intended target family, where the subfamily is T-box protein.Data from the assay component CCTE_Deisenroth_DEVTOX-GLR_Pluri_BRA was analyzed as 1 assay endpoint. The endpoint is the percent BRA+ cell population minus the 0.2% DMSO control in the CCTE_Deisenroth_DEVTOX-GLR_Pluri assay. Furthermore, this assay endpoint can be referred to as a secondary readout, because this assay has produced multiple assay endpoints where this one serves as a measure of mesoderm differentiation.
All assay protocols are aligned to the DevTox GLR-Endo assay workflow. […]

A short description of experiment [2]: CCTE_Deisenroth_DEVTOX-GLR_Pluri_CellCount: Viability Assessment in CCTE's DevTox GLR-Pluri Assay Evaluation of Total Cell Counts, Deisenroth Lab (AID 2284430). An outline of the steps: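 Cytotoxicity readout: fluorescent nuclei counts by high-content imaging, expressed as percent change relative to 0.2% DMSO. Human RUES2-GLR pluripotent line differentiated 48 h, dosed twice at 24-h intervals across 1 nM - 200 uM (10 points).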

Experiment [3] concerns TTR (gene 7276). Kind of experiment: CCTE_GLTED_hTTR_0.125uM: CCTE's human Transthyretin (hTTR) Inhibition Assay, with 0.125uM TTR, Great Lakes Toxicology and Ecology Division (GLTED) Lab (AID 2284431).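 Further: hits lower the fluorescence signal relative to DMSO baseline.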 An outline of the steps:
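Fluorescence (380 ex, 475 em) reported the ANSA probe remaining bound to 0.125uM human transthyretin. Chemicals were incubated with the protein for 2 hours; activity was scored as loss of signal against DMSO negative control.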

Consider `O=P1(N(CCCl)CCCl)NCCCO1` (stereo not drawn), for which the compound was called inactive in experiment [1] and in experiment [2].
As usually defined, the AC50 is the concentration giving half of the maximal activity seen. Turning to `CCC(C)(C)c1ccc(O)cc1`, the AC50 in experiment [3] is 14.4 µM (active).
Still for that read-out and setting: as for `O=c1ssc(Cl)c1Cl`, the figure is 0.578 µM (active).
On the same count and under the same terms, as for `CCCCCCCc1ccc(O)cc1`, the figure is 0.736 µM (active); as for `CCCCc1ccc(O)cc1`, 6.48 µM (active); as for `O=S(=O)(c1ccc(O)cc1)c1ccc(O)cc1`, 19.9 µM (active).
On to `CO/N=C(/C(=O)OC)c1ccccc1COc1ccccc1C`, for which the AC50 in experiment [3] was 3.22 µM (active).
